Experiment [1] is described as follows: Nuclear factor erythroid 2-related factor 2/antioxidant responsive element (Nrf2/ARE) small molecule agonists: qHTS cell viability counter screen in human keratinocytes (AID 1919968; active = well fitted curve in the direction sought with a large enough effect in the repeat runs; an effect the other way counts as inactive or inconclusive; note: nearly all actives have a fitted effect of over 55% in size). The gist of the method: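 After a 5 h attachment period, ARE-reporter keratinocytes were dosed with compounds in DMSO and then cultured 23 h at 37 C. Cell viability came from CellTiter-Fluor signal read after a further 1 h.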

A short description of experiment [2]: Nuclear factor erythroid 2-related factor 2/antioxidant responsive element (Nrf2/ARE) small molecule agonists: luciferase reporter gene qHTS assay in human keratinocytes (AID 1919969). Note: nearly all actives have a fitted effect of over 35% in size.
Experiment [3] deals with Gonadotropin-releasing hormone receptor (Homo sapiens) (UniProt P30968). In words: Human gonadotropin-releasing hormone receptor (GnRHR) small molecule agonists, calcium flux assay in GnRHR-HEK293 cells (AID 1920063). Note: nearly all actives have a fitted effect of over 35% in size. The gist of the method: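 We seeded human GnRHR-expressing HEK293 cells for 18 hours, loaded them with calcium dye for an hour at 37 C, added test compounds, and recorded fluorescence intensity kinetically for three minutes.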
Sequence of Gonadotropin-releasing hormone receptor (Homo sapiens) (P30968 whole entry, looked up): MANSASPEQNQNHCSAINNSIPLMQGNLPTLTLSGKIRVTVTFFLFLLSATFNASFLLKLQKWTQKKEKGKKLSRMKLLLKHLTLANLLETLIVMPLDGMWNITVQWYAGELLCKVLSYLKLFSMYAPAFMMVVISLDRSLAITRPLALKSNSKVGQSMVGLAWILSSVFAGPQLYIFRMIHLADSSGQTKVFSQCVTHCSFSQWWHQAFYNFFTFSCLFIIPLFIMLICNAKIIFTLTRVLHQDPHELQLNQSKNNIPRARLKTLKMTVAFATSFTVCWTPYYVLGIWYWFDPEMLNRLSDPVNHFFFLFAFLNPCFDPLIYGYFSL

Experiment [4] addresses KiSS-1 receptor (Homo sapiens) (UniProt Q969F8). Nature of the experiment: Human kisspeptin (KISS1R) small molecule agonists, calcium flux assay in KISS1R-HEK293 cells (AID 1920064; active = well fitted curve in the direction sought with a large enough effect in the repeat runs; an effect the other way counts as inactive or inconclusive). The gist of the method: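 Kinetic calcium assay, 1 s sampling over 3 min at Ex/Em 480/540, in HEK293 cells engineered with human KISS1R; compounds delivered in DMSO after 1 h dye loading.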
Experiment [5] can be described thus: G protein-coupled receptor (GPCR) small molecule agonists, calcium flux assay: HEK293 wild type cell line counter screen (AID 1920065). The gist of the method: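 Calcium-sensitive dye, loaded 1 h at 37 C into cells cultured 18 h, reports compound-evoked calcium release as fluorescence (Ex/Em 480/540), measured over 3 min. Agonist mode; 15-point titrations, triplicate.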

Experiment [6] can be described thus: p53 small molecule agonists, cell-based qHTS assay with human liver microsomes (AID 1963577).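 Note: p53 response element beta-lactamase reporter cells with liver microsomes plus NADPH.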 The gist of the method: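 Steps: plate p53RE-bla cells, incubate 5 h at 37 C; add compound in DMSO; add microsomes (0.5 mg/mL final) and NADPH (0.5 mg/mL final); incubate 16 h at 37 C; add LiveBLAzer, 2 h RT; read fluorescence.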
The nature of experiment [7]: p53 small molecule agonists, cell-based qHTS assay with rat liver microsomes (AID 1963578). The gist of the method: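 Metabolic activation is supplied by rat liver microsomes with NADPH (each 0.5 mg/mL final). p53RE-bla cells incubate with compound 16 h at 37 C; reporter activity is measured by LiveBLAzer fluorescence.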
A short description of experiment [8]: p53 small molecule agonists, cell-based qHTS assay with human liver microsomes: qHTS cell viability counter screen (AID 1963579). Note: nearly all actives have a fitted effect of over 45% in size. The gist of the method:
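After the 460/530 nm beta-lactamase read, CellTiter-Glo was added to the same wells and luminescence measured after 30 min at room temperature, giving viability of p53RE-bla cells treated 16 h with compounds plus microsomes and NADPH.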

Experiment [9] in a line: p53 small molecule agonists, cell-based qHTS assay with rat liver microsomes: qHTS cell viability counter screen (AID 1963580). Note: nearly all actives have a fitted effect of over 45% in size. The gist of the method: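 In HCT-116 cells carrying a p53 response element-bla reporter, compounds were metabolically activated in situ by rat liver microsomes with NADPH over 16 h. Cell ATP content then served as the cytotoxicity measure.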
Experiment [10] can be described thus: p53 small molecule agonists, cell-based qHTS assay: qHTS cell viability counter screen (AID 1963581). Note: nearly all actives have a fitted effect of over 45% in size. The gist of the method:
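Following 5 h attachment, HCT-116 p53RE-bla cells took up compound for 16 h at 37 C; the reporter was read with B/G FRET substrate (2 h RT), and viability then via CellTiter-Glo ATP luminescence.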

Experiment [11] in a line: p53 small molecule agonists, cell-based qHTS assay (AID 1963582; active = well fitted activation curve with a large enough effect in the signal ratio in the repeat runs, not every such curve was filed as active; the % refers to the signal ratio). The gist of the method: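 In this cell-based concentration-response screen, a p53 response element drives beta-lactamase; cells received DMSO-borne compounds after 5 h culture and were incubated a further 16 h before FRET substrate development.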
Experiment [12] deals with 5-hydroxytryptamine receptor 2A (Homo sapiens) (UniProt P28223). In words: 5-hydroxytryptamine receptor 2A (HTR2A) small molecule antagonists, cell-based qHTS assay (AID 1963586). Note: nearly all actives have a fitted effect of over 45% in size. Note: potency is the fitted concentration of half-maximal effect. The gist of the method:
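Antagonist-mode intracellular calcium assay: DOI (4 nM) added after 5 min compound pre-incubation at room temperature to dye-loaded HTR2A-CHO cells. Fluorescence followed for 3 min, sampled every second.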

The target is the same in experiment [13]. Nature of the experiment: 5-hydroxytryptamine receptor 2A (HTR2A) small molecule agonists, cell-based qHTS assay (AID 1963587). Note: nearly all actives have a fitted effect of over 30% in size. The gist of the method: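 HTR2A-CHO cells, plated 18 h at 37 C/5% CO2, dye-loaded 1 h at 37 C; compounds in DMSO added by pin tool (agonist mode). Intracellular calcium flux read as kinetic fluorescence on FDSS over 2 min at 1 s intervals.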

Experiment [14] has as its target Muscarinic acetylcholine receptor M1 (Homo sapiens) (UniProt P11229). Nature of the experiment: Cholinergic receptor muscarinic 1 (CHRM1) small molecule antagonists, cell-based qHTS assay (AID 1963588). Note: nearly all actives have a fitted effect of over 40% in size. The gist of the method: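 CHRM1-CHO calcium-flux assay, antagonist mode. Cells were seeded 18 h, dye-loaded 1 h at 37 C and given compound for 5 min at RT, then acetylcholine was added at 50nM. FDSS fluorescence was read 3 min; 15 concentrations, three runs.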

The target is the same in experiment [15]. Nature of the experiment: Cholinergic receptor muscarinic 1 (CHRM1) small molecule agonists, cell-based qHTS assay (AID 1963589). Note: nearly all actives have a fitted effect of over 35% in size. The gist of the method:
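Measures agonist-induced intracellular calcium rise. Stable human CHRM1 CHO line, 1 h dye load at 37 C, compounds from DMSO, kinetic fluorescence read.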

In experiment [16] the target is Beta-2 adrenergic receptor (Homo sapiens) (UniProt P07550). Nature of the experiment: Adrenergic beta2 receptor (ADRB2) small molecule antagonists, cell-based qHTS assay (AID 1963592). Note: nearly all actives have a fitted effect of over 50% in size. Note: potency is the fitted concentration of half-maximal effect. The gist of the method:
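Cells (CHO, stable ADRB2 overexpression) incubated 18-20hr at 37C; compounds added from DMSO; agonist mix (1nM isoproterenol, 100uM IBMX, 25uM Ro-20-1724) added; 0.5hr RT; d2-cAMP and anti-cAMP-cryptate added; 1hr RT; 665/615 nm read.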

For experiment [17], the target named is D(2) dopamine receptor (Homo sapiens) (UniProt P14416). Nature of the experiment: Dopamine D2 receptor (DRD2) small molecule agonists, cell-based qHTS assay (AID 1963594). Note: nearly all actives have a fitted effect of over 35% in size. The gist of the method: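 HEK293 cells stably expressing DRD2 were cultured 24 h at 37 C, then given Ro20-1724 (0.1 mM final) and compounds for 10 min at room temperature. NKH477 (200nM) was then added for 30 min. cAMP was read by HTRF.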
Sequence of D(2) dopamine receptor (Homo sapiens) (P14416 whole entry, looked up): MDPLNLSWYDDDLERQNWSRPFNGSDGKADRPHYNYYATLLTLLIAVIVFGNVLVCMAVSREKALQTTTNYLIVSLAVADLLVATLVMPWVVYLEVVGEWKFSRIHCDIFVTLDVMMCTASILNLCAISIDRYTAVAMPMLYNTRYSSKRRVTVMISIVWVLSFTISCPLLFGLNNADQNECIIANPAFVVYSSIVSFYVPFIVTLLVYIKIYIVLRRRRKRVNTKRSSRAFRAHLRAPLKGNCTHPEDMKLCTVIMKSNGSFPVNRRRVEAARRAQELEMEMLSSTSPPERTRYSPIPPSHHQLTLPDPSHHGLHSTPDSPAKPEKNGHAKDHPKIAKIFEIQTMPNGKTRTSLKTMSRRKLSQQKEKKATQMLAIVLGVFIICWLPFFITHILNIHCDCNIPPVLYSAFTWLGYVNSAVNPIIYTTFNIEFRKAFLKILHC

Experiment [18] shares this target. In words: Dopamine D2 receptor (DRD2) small molecule antagonists, cell-based qHTS assay (AID 1963595; active = well fitted inhibition curve with a large enough effect in the signal ratio in the repeat runs, with a control signal flat; the % refers to the signal ratio; note: potency is the fitted concentration of half-maximal effect). The gist of the method: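 Antagonism was scored as restored cAMP in HEK293-DRD2 cells. These cells were stimulated with 200 nM NKH477 and 12 nM quinpirole for 30 min at room temperature, in the presence of 0.1 mM Ro20-1724.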
Experiment [19] can be described thus: cAMP Responsive Elements (CRE) small molecule antagonists, cell-based qHTS assay (AID 1963591; active = well fitted inhibition curve with a large enough effect in the signal ratio in the repeat runs, not every such curve was filed as active; the % refers to the signal ratio). The gist of the method: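 HEK293T cells carrying a CRE-driven beta-lactamase reporter receive compound and NKH477 (0.25 uM final) for 3 h. Fluorescence from LiveBLAzer B/G FRET substrate is read after 2 h at room temperature.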

A number with no mark means an inactive call. Records with an inconclusive call do not appear. Calls of active or inactive are those of the source. Unless noted, calls come from the whole dose curve.

Consider six compounds from PubChem BioAssay (Tox21).

Sequence of Beta-2 adrenergic receptor (Homo sapiens) (P07550 whole entry, looked up): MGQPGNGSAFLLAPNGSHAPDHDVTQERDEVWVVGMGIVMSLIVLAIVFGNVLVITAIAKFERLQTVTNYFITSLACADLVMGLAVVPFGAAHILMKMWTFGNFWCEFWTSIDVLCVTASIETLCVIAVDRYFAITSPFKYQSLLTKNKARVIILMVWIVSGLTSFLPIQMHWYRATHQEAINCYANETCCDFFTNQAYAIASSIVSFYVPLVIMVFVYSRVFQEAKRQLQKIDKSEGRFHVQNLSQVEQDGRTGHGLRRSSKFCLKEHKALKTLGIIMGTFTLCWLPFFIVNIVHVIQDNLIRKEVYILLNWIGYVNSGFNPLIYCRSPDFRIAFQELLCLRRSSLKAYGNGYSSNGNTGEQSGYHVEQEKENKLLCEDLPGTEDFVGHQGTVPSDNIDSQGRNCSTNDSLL
Sequence of Muscarinic acetylcholine receptor M1 (Homo sapiens) (P11229 whole entry, looked up): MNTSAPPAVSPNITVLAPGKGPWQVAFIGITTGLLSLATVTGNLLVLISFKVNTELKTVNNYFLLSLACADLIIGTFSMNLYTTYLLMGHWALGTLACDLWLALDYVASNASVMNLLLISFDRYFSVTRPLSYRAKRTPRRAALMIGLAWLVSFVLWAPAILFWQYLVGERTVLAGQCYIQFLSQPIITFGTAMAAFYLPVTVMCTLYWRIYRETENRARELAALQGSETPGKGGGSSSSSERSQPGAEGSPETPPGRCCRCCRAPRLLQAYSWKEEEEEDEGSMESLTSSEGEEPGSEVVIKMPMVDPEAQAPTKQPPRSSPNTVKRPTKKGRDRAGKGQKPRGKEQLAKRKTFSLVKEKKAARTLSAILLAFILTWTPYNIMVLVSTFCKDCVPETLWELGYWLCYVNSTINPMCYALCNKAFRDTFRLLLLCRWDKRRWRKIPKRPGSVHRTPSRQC
Sequence of KiSS-1 receptor (Homo sapiens) (Q969F8 whole entry, looked up): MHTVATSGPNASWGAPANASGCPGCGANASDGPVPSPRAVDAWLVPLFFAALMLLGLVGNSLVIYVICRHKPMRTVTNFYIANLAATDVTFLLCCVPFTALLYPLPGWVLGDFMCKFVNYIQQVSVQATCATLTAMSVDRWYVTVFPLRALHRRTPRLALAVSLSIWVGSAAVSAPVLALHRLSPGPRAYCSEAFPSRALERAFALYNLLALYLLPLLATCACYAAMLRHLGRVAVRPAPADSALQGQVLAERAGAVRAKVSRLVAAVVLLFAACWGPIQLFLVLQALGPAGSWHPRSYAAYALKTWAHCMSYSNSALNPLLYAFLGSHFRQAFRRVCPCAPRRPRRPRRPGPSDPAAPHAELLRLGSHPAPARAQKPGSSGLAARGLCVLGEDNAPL
Sequence of 5-hydroxytryptamine receptor 2A (Homo sapiens) (P28223 whole entry, looked up): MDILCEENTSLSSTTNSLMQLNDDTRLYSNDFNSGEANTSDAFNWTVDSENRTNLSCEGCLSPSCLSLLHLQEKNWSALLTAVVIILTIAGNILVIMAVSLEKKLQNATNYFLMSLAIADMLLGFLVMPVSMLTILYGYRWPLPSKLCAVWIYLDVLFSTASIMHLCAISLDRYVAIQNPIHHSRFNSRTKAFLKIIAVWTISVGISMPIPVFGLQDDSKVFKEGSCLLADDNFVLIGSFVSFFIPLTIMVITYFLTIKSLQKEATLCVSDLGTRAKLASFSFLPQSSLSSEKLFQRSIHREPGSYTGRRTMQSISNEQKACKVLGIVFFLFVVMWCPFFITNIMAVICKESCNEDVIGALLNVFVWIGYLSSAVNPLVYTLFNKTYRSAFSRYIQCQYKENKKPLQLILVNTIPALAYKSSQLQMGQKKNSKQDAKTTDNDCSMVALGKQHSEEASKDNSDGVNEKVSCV

`Cc1ccc(C(=O)c2ccccc2)cc1`: the Potency result in [1], in [2], in experiment [3], in [6], in experiment [7] and in experiment [8] was “inactive” throughout. Besides, the Potency result in [9], in experiment [10], in experiment [11], in [12], in [13] and in experiment [14] was “inactive” each time. Besides, the Potency entry in [15], in experiment [16], in experiment [17] and in experiment [18] was “inactive” in each case. Also, the result in [4] and in [5] was inactive.
As to `C=CN1CCCCCC1=O`, the Potency entry in experiment [1], in experiment [2], in [3], in experiment [6], in experiment [7] and in experiment [8] was “inactive” throughout. Besides, the Potency result in [9], in experiment [10], in experiment [11], in [12], in experiment [13] and in experiment [14] was “inactive” each time. Also, the Potency result in experiment [15], in experiment [19], in experiment [16], in experiment [17] and in [18] was “inactive” in each case. For the same compound, the outcome in [4] and in [5] was inactive.
As to `CCCCCCCCCCCCCC(=O)OCC(O)CO` (stereo not given), the Potency result in experiment [1], in experiment [2], in [3], in experiment [6], in experiment [7] and in [8] was “inactive” throughout. The Potency entry in experiment [9], in experiment [10], in experiment [11], in experiment [12], in experiment [13] and in experiment [14] was “inactive” each time. Besides, the Potency result in experiment [15], in experiment [19], in [16], in experiment [17] and in experiment [18] was “inactive” in each case. Further, the result in [4] and in experiment [5] was inactive.
For `CCCCCCCC/C=C/C(=O)O`, the Potency entry in experiment [1], in experiment [2], in experiment [3], in experiment [6], in experiment [7] and in experiment [8] was “inactive” each time. The Potency entry in experiment [9], in experiment [10], in [11], in experiment [12], in experiment [13] and in experiment [14] was “inactive” each time. Moreover, the Potency entry in experiment [15], in experiment [19], in [16] and in experiment [17] was “inactive” in each case. The result in experiment [4] and in [5] was inactive.
For `CC(C)(C)c1cc(CCC(=O)NCCCCCCNC(=O)CCc2cc(C(C)(C)C)c(O)c(C(C)(C)C)c2)cc(C(C)(C)C)c1O`, the Potency entry in [1], in [2], in experiment [3], in experiment [6], in experiment [7] and in experiment [8] was “inactive” in each case. In addition, the Potency entry in experiment [9], in [10], in experiment [11], in experiment [12], in [13] and in [14] was “inactive” throughout. The Potency result in [15], in experiment [16], in experiment [17] and in [18] was “inactive” each time. For the same compound, the result in experiment [4] and in experiment [5] was inactive.
Regarding `O=C(NC1CCN(CCc2c[nH]c3ccccc23)CC1)c1ccccc1`, the Potency result in experiment [1], in [2], in [3], in experiment [6], in [7] and in [8] was “inactive” each time. Also, the Potency entry in [9], in [10], in experiment [11], in [13], in experiment [14] and in experiment [15] was “inactive” each time. Besides, the Potency entry in experiment [17] was “inactive”. In addition, the result in [4] and in experiment [5] was inactive. Further, the Potency in [12] is 460 nM (active); in experiment [16], 13300 nM (active); in experiment [18], 596 nM (active).
